The values that follow come from PubChem BioAssay (Tox21).

Where “and” joins values, the source holds several entries; their conditions need not be identical. Identical values can stand only once. Calls of active or inactive are those of the source. Unless noted, the call rests on the fitted dose curve; in most records, active means well fitted curve in the direction sought with a large enough effect in the repeat runs; inconclusive means weak or mixed curves; inactive means no such curve, though single readings can be large; an effect the other way counts as inactive or inconclusive.

Assay [1] is described as follows: qHTS assay to test for compound auto fluorescence at 535 nm (green) in HEK293 cells (AID 720680).
The nature of assay [2]: qHTS assay to test for compound auto fluorescence at 460 nm (blue) in HEK293 cell free culture (AID 720681). In short, it runs like this:
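Compounds were added to cell-free DMEM with 10% FBS and fluorescence read directly. The blue channel used 405 nm excitation and 460 nm emission, with triamterene as the reference fluorophore.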
Background: Quantitative high-throughput screening tests each substance at several concentrations.

Assay [3] in a line: qHTS assay to test for compound auto fluorescence at 535 nm (green) in HEK293 cell free culture (AID 720682). A digest of the protocol: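 Steps: dispense DMEM/10% FBS into empty wells; pin in compound or DMSO; measure fluorescence at 485/535 nm. Values are fluorescein equivalents.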
The nature of assay [4]: qHTS assay to test for compound auto fluorescence at 590 nm (red) in HEK293 cell free culture (AID 720683). A digest of the protocol: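 Cell-free wells of DMEM with 10% FBS received compound, and intrinsic fluorescence was read at excitation/emission 540/590 nm. Values expressed as equivalence to Rose Bengal sodium.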
Assay [5] in a line: qHTS assay to test for compound auto fluorescence at 590 nm (red) in HepG2 cell free culture (AID 720684). In short, it runs like this:
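Rose Bengal sodium served as the reference for red signal. Test compounds were dispensed into serum-containing MEM (10% FBS) without cells, and plates were read at 540/590 nm.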

Assay [6] in a line: qHTS assay to test for compound auto fluorescence at 460 nm (blue) in HepG2 cell free culture (AID 720685). In short, it runs like this:
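Cell-free plates of MEM plus 10% FBS received 23 nL compound or DMSO vehicle; blue-channel (405/460 nm) intensity scored against triamterene as reference fluorophore.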

Assay [7] can be described thus: qHTS assay to test for compound auto fluorescence at 535 nm (green) in HepG2 cell free culture (AID 720686).
Assay [8] concerns the target Glucocorticoid receptor (Homo sapiens) (UniProt P04150). In words: qHTS assay to identify small molecule agonists of the glucocorticoid receptor (GR) signaling pathway (AID 720691; active means well fitted activation curve with a large enough effect in the signal ratio in the repeat runs, not every such curve was filed as active; inconclusive means weak or mixed curves, or effect the other way; inactive means no such curve, though single readings can be large or run the other way; the % refers to the signal ratio; further: potency means the concentration at half of the fitted maximal effect). The following applies: GR-bla HeLa, beta-lactamase reporter ratio, 18 h; activation: at 62.4 µM (top of the series). A digest of the protocol: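 Measures GR pathway activation through a GRE-beta-lactamase reporter stably integrated in HeLa cells, with 18 h compound treatment at 37 C and fluorescence detection using a FRET substrate.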

Assay [9] can be described thus: qHTS assay to identify small molecule antagonists of the glucocorticoid receptor (GR) signaling pathway - cell viability counter screen (AID 720693). Further: nearly all actives have a fitted effect of over 55% in size. Further: potency means the concentration at half of the fitted maximal effect.
Assay [10] is described as follows: qHTS assay for identifying genotoxic compounds that show differential cytotoxicity against isogenic chicken DT40 cell lines with known DNA damage response pathways - wild type cell line (AID 743012). Further: nearly all actives have a fitted effect of over 60% in size. Further: potency means the concentration at half of the fitted maximal effect. A digest of the protocol:
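Endpoint: CellTiter-Glo luminescence, 30 min RT. Cells: wild type DT40, 300/well. Exposure: compounds in DMSO, 40 h, 37 C/5% CO2, after ~0.5 h pre-incubation.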

A short description of assay [11]: qHTS assay for identifying genotoxic compounds that show differential cytotoxicity against isogenic chicken DT40 cell lines with known DNA damage response pathways - Rev3 mutant cell line (AID 743014). Further: nearly all actives have a fitted effect of over 55% in size. Further: potency means the concentration at half of the fitted maximal effect.
Assay [12] in a line: qHTS assay for identifying genotoxic compounds that show differential cytotoxicity against isogenic chicken DT40 cell lines with known DNA damage response pathways - Rad54/Ku70 mutant cell line (AID 743015). Further: nearly all actives have a fitted effect of over 60% in size. Further: potency means the concentration at half of the fitted maximal effect.
A short description of assay [13]: qHTS assay to identify small molecule antagonists of the androgen receptor (AR) signaling pathway - cell viability counter screen (AID 743033; further: nearly all actives have a fitted effect of over 45% in size).
Assay [14] is described as follows: qHTS assay to identify small molecule antagonists of the androgen receptor (AR) signaling pathway using the MDA cell line - cell viability counter screen (AID 743041; further: nearly all actives have a fitted effect of over 45% in size; further: potency means the concentration at half of the fitted maximal effect). A digest of the protocol: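 Cytotoxicity counter screen: MDA-kb2 AR-luc cells, compound + R1881, 16 h, 37C, 0% CO2; CellTiter-Fluor added at 15.5 h, fluorescence read after 30 min.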
Assay [15] is described as follows: qHTS assay to test for compound auto fluorescence at 460 nm (blue) in HepG2 cells (AID 720687). In short, it runs like this: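 HepG2 cells in MEM with 10% FBS, attached overnight at 37 C, were exposed to compound or DMSO for 1 hr at 37 C, 5% CO2. Blue fluorescence was read at 405/460 nm, with triamterene as reference fluorophore.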
For assay [16], the target named is Glucocorticoid receptor (Homo sapiens) (UniProt P04150). The assay is described as follows: qHTS assay to identify small molecule antagonists of the glucocorticoid receptor (GR) signaling pathway (AID 720692; active means well fitted inhibition curve with a large enough effect in the signal ratio in the repeat runs, not every such curve was filed as active; inconclusive means weak or mixed curves, or effect the other way; inactive means no such curve, though single readings can be large or run the other way; the % refers to the signal ratio). A digest of the protocol:
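Tox21 10K library screened in concentration-response for blockade of dexamethasone (5 nM final)-induced GRE-bla reporter activity in HeLa cells; 18 h treatment, fluorescence read.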

Glucocorticoid receptor (Homo sapiens), sequence (P04150 whole entry, looked up): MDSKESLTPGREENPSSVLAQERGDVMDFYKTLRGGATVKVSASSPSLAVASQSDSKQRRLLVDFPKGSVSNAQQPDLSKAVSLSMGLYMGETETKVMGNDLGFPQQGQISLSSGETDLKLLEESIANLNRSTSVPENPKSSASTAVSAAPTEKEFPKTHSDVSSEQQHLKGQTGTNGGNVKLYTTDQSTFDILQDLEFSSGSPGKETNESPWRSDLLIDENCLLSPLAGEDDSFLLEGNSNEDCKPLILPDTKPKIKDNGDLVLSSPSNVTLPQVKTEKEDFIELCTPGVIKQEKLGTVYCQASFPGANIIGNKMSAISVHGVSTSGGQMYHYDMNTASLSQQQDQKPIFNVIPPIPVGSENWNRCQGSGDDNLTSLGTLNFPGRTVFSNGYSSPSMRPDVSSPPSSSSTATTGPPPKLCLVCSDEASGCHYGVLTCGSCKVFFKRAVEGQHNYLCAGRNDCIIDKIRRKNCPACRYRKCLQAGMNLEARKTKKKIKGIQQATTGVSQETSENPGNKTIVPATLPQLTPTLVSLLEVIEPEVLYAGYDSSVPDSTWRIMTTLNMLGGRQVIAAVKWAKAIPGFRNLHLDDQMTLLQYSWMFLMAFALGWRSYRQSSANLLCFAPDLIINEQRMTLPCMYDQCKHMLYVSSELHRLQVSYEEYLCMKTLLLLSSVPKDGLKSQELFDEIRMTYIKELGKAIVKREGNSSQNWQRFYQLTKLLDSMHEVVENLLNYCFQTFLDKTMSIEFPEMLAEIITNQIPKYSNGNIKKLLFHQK

Regarding `COc1ccc(C(=O)CCC(=O)O)c2ccccc12`, the Potency entry in assay [1], in assay [2], in assay [3], in assay [4], in assay [5] and in assay [7] was “inactive” each time. Also, the Potency result in assay [8], in assay [9], in [10], in [11], in assay [12] and in assay [13] was “inactive” throughout. Besides, the Potency entry in assay [14] was “inactive”. Further, in assay [6], the compound was classed as inactive.

Take `COc1ccc(C[C@H](N)C(=O)N[C@H]2[C@@H](O)[C@H](n3cnc4c(N(C)C)ncnc43)O[C@@H]2CO)cc1`: the Potency result in [1], in [2], in assay [3], in assay [4], in [5] and in [7] was “inactive” throughout. In addition, the Potency result in assay [12] was “inactive”. In [6], the call was inactive. The Potency is 4.77 µM (active) in assay [9], 0.841 µM (active) in assay [10], 0.75 µM (active) in [11] and 7.5 µM (active) in assay [14].

For `CNC(=O)[C@H](Cc1c[nH]c2ccccc12)NC(=O)[C@@H](CC(=O)NO)CC(C)C`, the Potency result in [1], in [2], in assay [3], in assay [4], in [5] and in assay [9] was “inactive” throughout. For the same compound, the Potency entry in assay [13] and in [14] was “inactive” each time. Also, the compound was called inactive in assay [6] and in assay [15]. Besides, the Potency in assay [8] is 15.1 µM (active); in assay [12], 33.5 µM (active).

Turning to `O=C1O[C@H]2[C@H](O)[C@@H]1OC(O)[C@H]2O` (some centres not stated), the Potency entry in assay [1], in [2], in [3], in [4], in [5] and in assay [8] was “inactive” in each case. Besides, the Potency result in assay [16], in assay [9], in assay [10], in assay [11], in [12] and in assay [13] was “inactive” in each case. The Potency entry in [14] is “inactive”. Further, the compound was classed as inactive in assay [6] and in assay [15].

In the case of `O=P(O)(O)OC[C@H](O)CO`, the Potency entry in assay [1], in [2], in assay [3], in assay [4], in assay [5] and in assay [7] was “inactive” in each case. The Potency entry in assay [9], in assay [10], in assay [11], in assay [12], in assay [13] and in assay [14] was “inactive” in each case. Besides, the result in assay [6] was inactive.

With `CC(=O)[C@]1(O)Cc2c(O)c3c(c(O)c2[C@@H](O[C@H]2C[C@H](N)[C@H](O)[C@H](C)O2)C1)C(=O)c1c(O)cccc1C3=O`, the Potency result in assay [1], in assay [2], in assay [3], in [4] and in assay [5] was “inactive” throughout. Moreover, the outcome in [6] and in assay [15] was inactive. Besides, the Potency is 10.7 µM [inconclusive] (active) and 23.9 µM [inconclusive] (active) in [8]; 3.01 µM (active) in assay [9]; 0.0188 µM (active) in assay [11]; 11.9 µM (active) in assay [14].

Take `O=C(NCCNCC(O)COc1ccc(O)cc1)N1CCOCC1` (configuration not stated): the Potency result in assay [1], in assay [2], in assay [3], in [4], in [5] and in assay [8] was “inactive” throughout. The Potency entry in assay [16], in assay [9], in assay [10], in assay [12] and in assay [13] was “inactive” each time. The call in assay [6] and in [15] was inactive.

Take `N=C(N)c1ccc(OCCCOc2ccc(C(=N)N)cc2Br)c(Br)c1`: the Potency result in assay [1], in [2], in assay [3], in [4], in [5] and in assay [7] was “inactive” throughout. Also, the Potency entry in assay [9], in assay [13] and in assay [14] was “inactive” each time. The outcome in assay [6] was inactive. Moreover, the Potency in assay [10] was 5.96 µM (active); in [12] it was 6.68 µM (active).
